Growth data for 8 compounds are collected here from PubChem BioAssay (NCI).

Test systems include K-562 leukemia; MALME-3M melanoma; MDA-MB-231 breast; RXF 393 renal; SF-268 CNS; SF-295 CNS; SF-539 CNS; UACC-257 melanoma; M14 melanoma; HCT-15 colon; HT29 colon; SNB-75 CNS; SNB-19 CNS; U251 CNS; PC-3 prostate; SK-MEL-5 melanoma; UACC-62 melanoma; LOX IMVI melanoma; SK-MEL-28 melanoma; SK-MEL-2 melanoma.
Common to all, as to test: NCI-60 one-dose screen, 48 h (100 = growth as untreated, 0 = no growth, -100 = all killed)
Holding throughout (details): 10 µM unless noted

Compounds without any hit were thinned out: in the full panel of roughly 83,000, 20% have a hit.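 A percent growth of 40 corresponds to 60% growth inhibition; 0 means no net growth; -100 means all cells died. Active threshold: below 10.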 A number with no mark means an inactive call. The source made the active and inactive calls.

Consider `COC1CCN(Cc2ccc3c(NNC(=O)c4cnccn4)nc4cc(F)ccc4n23)C1` (configuration not stated), for which the growth with K-562 leukemia is 12%; in the assay with MALME-3M melanoma, 48.6%; in the assay with MDA-MB-231 breast, 19.8%; in the assay with RXF 393 renal, 37.9%; in the assay on SF-268 CNS it was 35.8%; in the assay with SF-295 CNS, 21.4%. In addition, the growth is 4.26% (active) with SF-539 CNS; -3.02% (active) in the assay with UACC-257 melanoma; 3.22% (active) in the assay on M14 melanoma; 28.7% with HCT-15 colon; 19.3% in the assay with HT29 colon; 65.8% with SNB-75 CNS. Also, the growth in the assay on SNB-19 CNS was 36.1%; with U251 CNS it was 12.8%; in the assay on PC-3 prostate it was 40.9%; with SK-MEL-5 melanoma it was 15.9%; in the assay on UACC-62 melanoma, 20.7%; with LOX IMVI melanoma, 5.96% (active). Besides, the growth in the assay with SK-MEL-28 melanoma is 29.2%.
Regarding `NS(=O)(=O)c1cccc(Nc2nc(SCC(=O)c3ccc(Cl)cc3)nc3ccccc23)c1`, the growth is 68.2% in the assay on K-562 leukemia; 66.4% in the assay with MALME-3M melanoma; 56% in the assay with MDA-MB-231 breast; 72.2% with RXF 393 renal; 41.8% in the assay with SF-268 CNS; 71.8% with SF-295 CNS. Further, the growth in the assay on SF-539 CNS is 50.9%; in the assay with UACC-257 melanoma it was 95%; with M14 melanoma, 99.3%; in the assay on HCT-15 colon it was 88.8%; with HT29 colon, 88.4%; in the assay on SNB-75 CNS it was 33.6%. The growth was 69.6% in the assay with SNB-19 CNS; 46.4% in the assay on U251 CNS; 57.2% in the assay with PC-3 prostate; 73.5% in the assay on SK-MEL-5 melanoma; 62.6% in the assay on UACC-62 melanoma; 28.7% with LOX IMVI melanoma. Also, the growth with SK-MEL-28 melanoma is 89%.
For `COc1ccc(-c2nc3ccc(-c4nnc(SCC(=O)Nc5ccc(C(=O)/C=C/c6ccc(Cl)cc6)cc5)o4)cc3[nH]2)cc1OC`, the growth was 92.7% with K-562 leukemia; 95.1% in the assay with MALME-3M melanoma; 95.2% with MDA-MB-231 breast; 106% in the assay on RXF 393 renal; 106% with SF-268 CNS; 98% in the assay on SF-295 CNS. For the same compound, the growth in the assay on SF-539 CNS is 83.8%; with UACC-257 melanoma it was 112%; in the assay on M14 melanoma it was 108%; in the assay on HCT-15 colon, 97.1%; in the assay with HT29 colon it was 108%; in the assay with SNB-75 CNS, 106%. The growth is 109% in the assay with SNB-19 CNS; 100% with U251 CNS; 97.7% in the assay on PC-3 prostate; 97.6% with SK-MEL-5 melanoma; 98% in the assay on UACC-62 melanoma; 3.17% (active) in the assay with LOX IMVI melanoma. For the same compound, the growth in the assay on SK-MEL-28 melanoma was 105%; in the assay on SK-MEL-2 melanoma, 112%.
Regarding `COc1cccc(N2CCN(c3ncnc4c3[nH]c3ccc(F)cc34)C[C@@H]2C)c1`, the growth with K-562 leukemia is -36% (active); in the assay with MALME-3M melanoma, -26.4% (active); with MDA-MB-231 breast it was -4.16% (active); in the assay with RXF 393 renal it was -27.1% (active); in the assay on SF-268 CNS it was -1.64% (active); in the assay with SF-295 CNS, -14.9% (active). The growth with SF-539 CNS was -32.2% (active); with UACC-257 melanoma, -27.6% (active); in the assay with M14 melanoma it was -84.7% (active); in the assay with HCT-15 colon, 18.6%; in the assay on HT29 colon it was 5.69% (active); in the assay on SNB-75 CNS, -59% (active). For the same compound, the growth in the assay on SNB-19 CNS was -12% (active); in the assay on U251 CNS, -31.5% (active); in the assay on PC-3 prostate it was -42.3% (active); in the assay with SK-MEL-5 melanoma, -90.9% (active); in the assay on UACC-62 melanoma, -70.8% (active); in the assay with LOX IMVI melanoma it was 0.646% (active). In addition, the results for the growth with SK-MEL-28 melanoma and with SK-MEL-2 melanoma were -26.8% (active) and -94.9% (active), respectively.
Consider `Cc1[nH]nc2ncc(C#Cc3cncc(C(=O)Nc4ccc(CN5CCN(C)CC5)c(C(F)(F)F)c4)c3)cc12`, for which the growth was 7.53% (active) in the assay on K-562 leukemia; -28.5% (active) in the assay with MALME-3M melanoma; -39.2% (active) in the assay with MDA-MB-231 breast; -12.8% (active) in the assay on RXF 393 renal; 21.2% with SF-268 CNS; 34.2% with SF-295 CNS. The growth in the assay on SF-539 CNS is -3.8% (active); in the assay with UACC-257 melanoma, 14.7%; with M14 melanoma, -17.1% (active); in the assay on HCT-15 colon, 12.5%; in the assay with HT29 colon, 9.72% (active); in the assay on SNB-75 CNS, -6.21% (active). The growth in the assay with SNB-19 CNS is 50.5%; in the assay with U251 CNS, 40.5%; in the assay with PC-3 prostate, 48.8%; with SK-MEL-5 melanoma it was 40.2%; in the assay with UACC-62 melanoma, -15.8% (active); with LOX IMVI melanoma, -23.4% (active). In addition, the growth in the assay on SK-MEL-28 melanoma is -11.4% (active).
Consider `CN(C)c1ccc(-c2c(NC(C)(C)C)nc3c(OCCc4ccccc4)cccn23)cc1`, for which the growth in the assay with K-562 leukemia was 3.1% (active); in the assay with MALME-3M melanoma, 12.9%; with MDA-MB-231 breast it was 25.5%; in the assay with RXF 393 renal it was -25.8% (active); in the assay on SF-268 CNS, 56.6%; with SF-295 CNS, -12.7% (active). Also, the growth in the assay on SF-539 CNS is 17.8%; in the assay on UACC-257 melanoma, 3.18% (active); with M14 melanoma it was 29.7%; with HCT-15 colon it was 0.0072% (active); in the assay on HT29 colon, 10.2%; with SNB-75 CNS, 48.4%. For the same compound, the growth in the assay on SNB-19 CNS is 19.3%; in the assay on U251 CNS, 13.6%; with PC-3 prostate, 0.316% (active); in the assay with SK-MEL-5 melanoma, -69.4% (active); in the assay on UACC-62 melanoma, 35.1%; with LOX IMVI melanoma, 11.5%. For the same compound, the growth with SK-MEL-28 melanoma is 35.1%; in the assay on SK-MEL-2 melanoma it was 25.3%.
For the compound `OC1CCN(CCCOc2c3ccccc3nc3c2oc2ccccc23)CC1`, the growth is 6.75% (active) in the assay with K-562 leukemia; -32.6% (active) in the assay on MALME-3M melanoma; -31.5% (active) with MDA-MB-231 breast; -43.1% (active) in the assay with RXF 393 renal; 2.44% (active) in the assay with SF-268 CNS; -14.7% (active) in the assay with SF-295 CNS. Moreover, the growth in the assay on SF-539 CNS is -12.5% (active); in the assay on UACC-257 melanoma it was -17.7% (active); in the assay on M14 melanoma, -71.8% (active); in the assay with HCT-15 colon, -8.3% (active); in the assay on HT29 colon, 3.65% (active); with SNB-75 CNS, -1.06% (active). The growth was 0.345% (active) in the assay with SNB-19 CNS; 4.21% (active) with U251 CNS; -1.48% (active) in the assay with PC-3 prostate; -69.1% (active) with SK-MEL-5 melanoma; -57.8% (active) in the assay on UACC-62 melanoma; -63.3% (active) in the assay on LOX IMVI melanoma. Moreover, the growth was -2.42% (active) in the assay with SK-MEL-28 melanoma and -62.4% (active) with SK-MEL-2 melanoma.
Regarding `O=c1[nH]c2ccccc2cc1CSc1ccccc1Nc1nccc(-c2ccc(C(F)(F)F)cc2)n1`, the growth in the assay on K-562 leukemia is 58.6%; in the assay with MALME-3M melanoma, 63.6%; in the assay on MDA-MB-231 breast, 69%; in the assay on RXF 393 renal, 2.21% (active); in the assay on SF-268 CNS it was 70.4%; with SF-295 CNS, 72.7%. Besides, the growth is 45.5% in the assay on SF-539 CNS; 104% in the assay on UACC-257 melanoma; 92.1% with M14 melanoma; 69.1% with HCT-15 colon; 56.1% in the assay on HT29 colon; 66.4% in the assay on SNB-75 CNS. The growth with SNB-19 CNS was 59.6%; with U251 CNS, 47.5%; in the assay on PC-3 prostate, 56.6%; with SK-MEL-5 melanoma, 96.2%; in the assay on UACC-62 melanoma it was 70.4%; in the assay on LOX IMVI melanoma, 19.8%. Besides, the growth was 84.9% with SK-MEL-28 melanoma and 89.8% with SK-MEL-2 melanoma.
